Values joined by “and” are separate entries in the source; they are usually repeats but may differ in a detail not shown here. Identical values can stand only once. Inconclusive results are not listed. Some compounds were tested as several samples or in several runs, with calls that do not always agree. Active and inactive are the calls of the source. Unless noted, calls come from the whole dose curve; as a rule, active = well fitted curve in the direction sought with a large enough effect in the repeat runs; inconclusive = weak or mixed curves; inactive = no such curve, though single readings can be large; an effect the other way counts as inactive or inconclusive.

The target of assay [1] is Retinoic acid receptor RXR-alpha (Homo sapiens) (UniProt P19793). The assay is described as follows: qHTS assay to identify small molecule agonists of the RXR signaling pathway (AID 1159527; calls by dose curve; note: nearly all actives have a fitted effect of over 35% in size; note: potency is the fitted concentration of half-maximal effect). The gist of the method: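 16 hr incubation of compound-treated RXR-alpha-UAS-bla HEK 293T cells (2% charcoal-stripped FBS, 37 C) preceded a 2 hr room-temperature LiveBLAzer FRET substrate step and blue/green fluorescence measurement.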
(In general: Quantitative high-throughput screening tests each substance at several concentrations.)

The nature of assay [2]: qHTS assay to identify small molecule agonists of the RXR signaling pathway - cell viability counter screen (AID 1159529). Note: nearly all actives have a fitted effect of over 50% in size. Note: potency is the fitted concentration of half-maximal effect. The gist of the method: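 In this parallel viability measure, GeneBLAzer RXR-alpha HEK 293T cells (2% charcoal-stripped FBS) were given a 5 hr preincubation, treated with compounds 16 hr at 37 C, and read by CellTiter-Glo luminescence.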
A short description of assay [3]: qHTS assay to identify small molecule antagonists of the retinoid acid receptor (RAR) signaling pathway - cell viability counter screen (AID 1159551). Note: nearly all actives have a fitted effect of over 35% in size. The gist of the method: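 Cytotoxicity counter screen in C3RL4 cells: 6 h compound exposure with 1 uM retinol (final), viability from cellular ATP by luminescence.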
Assay [4] is described as follows: qHTS assay to identify small molecule antagonists of the estrogen related receptor (ERR) signaling pathway from Tox21 library - cell viability counter screen (AID 1224834). Note: nearly all actives have a fitted effect of over 30% in size. Note: potency is the fitted concentration of half-maximal effect. In a few lines:
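Cytotoxicity of test substances is gauged in the same ERR cells used for the antagonist screen, after 17.5 h of compound treatment at 37 C, by CellTiter-Fluor fluorescence measured after 30 min.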

Assay [5] has as its target Luciferin 4-monooxygenase (Photinus pyralis) (UniProt P08659). The experiment in a line: qHTS assay to identify small molecule inhibitors of firefly luciferase (AID 1224835). Note: nearly all actives have a fitted effect of over 25% in size. Note: potency is the fitted concentration of half-maximal effect. In a few lines: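 Biochemical qHTS: compounds run as interplate titrations against purified firefly enzyme, with D-luciferin and ATP each at its KM concentration. Light output recorded by CCD imaging.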

Assay [6] is described as follows: qHTS assay to identify small molecule agonists of the constitutive androstane receptor (CAR) signaling pathway - cell viability counter screen (AID 1224836). Note: series mostly up to about 92 µM; nearly all actives have a fitted effect of over 45% in size. The gist of the method: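 Using CellTiter-Fluor, viability of HepG2 cells harbouring hCAR and CYP2B6-2.2kb was measured following 23 h incubation with a 15-concentration compound series plus PK11195 (0.75 uM final).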

A short description of assay [7]: qHTS assay to identify small molecule antagonists of the constitutive androstane receptor (CAR) signaling pathway - cell viability counter screen (AID 1224837). Note: series mostly up to about 92 µM; nearly all actives have a fitted effect of over 45% in size. In a few lines:
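Multiplexed cytotoxicity read-out for the CAR antagonist screen: double-stable HepG2-CYP2B6-hCAR cells co-treated with 50 nM CITCO (final) and compound over 15 concentrations, incubated 23 hr, then assessed by CellTiter-Fluor fluorescence.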

Assay [8] can be described thus: qHTS assay to identify small molecule antagonists of the retinoic acid receptor (RAR) signaling pathway (AID 1159552; note: nearly all actives have a fitted effect of over 50% in size; note: potency is the fitted concentration of half-maximal effect). The gist of the method:
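C3RL4 RARE-luc cells, overnight plating; retinol 1 uM final added right after compound; 6 hr 37 C; luciferase read at 30 min RT.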

The nature of assay [9]: qHTS assay to identify small molecule agonists of the retinoic acid receptor (RAR) signaling pathway (AID 1159553). Note: potency is the fitted concentration of half-maximal effect. In a few lines:
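Agonist activity was scored in C3RL4 cells bearing a retinoic acid response element luciferase construct. Cells were treated with compounds for 6 hr at 37 C, and luciferase signal was measured as luminescence.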

Assay [10] is described as follows: qHTS assay to identify small molecule antagonists of the estrogen related receptor signaling pathway with the pleiotropic PPARgamma coactivator (PGC) cell viability counter screen (AID 1224822;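 note: series mostly up to about 46 µM; viability read after 17.5 h compound exposure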). The gist of the method:
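Seed PGC/ERR cells (2,000/well); incubate 6 h at 37 C/5% CO2; pin-transfer compounds in DMSO; incubate 17.5 h at 37 C; add CellTiter-Fluor; after 30 min read fluorescence.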

Sequence of Luciferin 4-monooxygenase (Photinus pyralis) (P08659 whole entry, looked up): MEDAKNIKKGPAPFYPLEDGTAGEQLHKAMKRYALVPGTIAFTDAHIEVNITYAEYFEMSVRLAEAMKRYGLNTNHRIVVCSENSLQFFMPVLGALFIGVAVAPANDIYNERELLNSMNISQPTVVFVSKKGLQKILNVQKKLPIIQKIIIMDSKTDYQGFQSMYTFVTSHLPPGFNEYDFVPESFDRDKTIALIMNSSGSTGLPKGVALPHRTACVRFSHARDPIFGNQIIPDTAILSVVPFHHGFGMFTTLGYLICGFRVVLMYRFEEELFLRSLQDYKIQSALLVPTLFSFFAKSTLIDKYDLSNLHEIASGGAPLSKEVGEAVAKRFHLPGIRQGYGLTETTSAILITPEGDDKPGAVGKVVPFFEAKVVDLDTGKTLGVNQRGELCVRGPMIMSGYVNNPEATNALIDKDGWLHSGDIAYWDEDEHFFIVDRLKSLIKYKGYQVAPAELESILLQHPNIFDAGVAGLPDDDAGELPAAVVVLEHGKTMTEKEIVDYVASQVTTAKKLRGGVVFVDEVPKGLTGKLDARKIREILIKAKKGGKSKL
Sequence of Retinoic acid receptor RXR-alpha (Homo sapiens) (P19793 whole entry, looked up): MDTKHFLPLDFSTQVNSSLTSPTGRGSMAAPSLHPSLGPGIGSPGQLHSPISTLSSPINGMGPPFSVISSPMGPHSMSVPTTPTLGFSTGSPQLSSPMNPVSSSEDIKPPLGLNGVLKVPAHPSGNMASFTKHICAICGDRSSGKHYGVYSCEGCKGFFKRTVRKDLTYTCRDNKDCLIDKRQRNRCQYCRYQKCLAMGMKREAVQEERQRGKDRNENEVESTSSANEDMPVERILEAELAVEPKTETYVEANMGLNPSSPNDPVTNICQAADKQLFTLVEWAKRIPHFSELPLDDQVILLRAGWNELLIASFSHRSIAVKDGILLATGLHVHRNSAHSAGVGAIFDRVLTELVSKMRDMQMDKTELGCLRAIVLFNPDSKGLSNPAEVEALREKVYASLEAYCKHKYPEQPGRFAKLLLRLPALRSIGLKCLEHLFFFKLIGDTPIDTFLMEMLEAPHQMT

Consider `Cc1occc(=O)c1O`, for which the Potency result in assay [1] was “inactive and 12.9 µM (active)”. Also, the Potency entry in assay [2], in [4], in assay [5], in assay [6] and in assay [7] was “inactive” each time. Besides, the outcome in assay [3] was inactive.
With `O=C(Oc1ccccc1)c1ccccc1`, the Potency result in assay [1], in [2], in assay [8], in [9], in assay [4] and in [6] was “inactive” in each case. For the same compound, the Potency result in assay [7] is “inactive”. For the same compound, in assay [5], the Potency result is “inactive and 71 µM (active)”.
On to `OCc1cccnc1`, for which the Potency entry in [1], in assay [2], in assay [4], in [5], in assay [6] and in [7] was “inactive” each time. The result in assay [3] was inactive.
On to `CC1=CCC2CC1C2(C)C` (stereo not drawn), for which the Potency result in assay [1], in assay [2], in [8], in [9], in assay [4] and in assay [5] was “inactive” in each case. For the same compound, the Potency entry in assay [6] and in [7] was “inactive” each time.
On to `CC1CCC2CC1C2(C)C` (stereo not drawn), for which the Potency entry in [1], in assay [2], in assay [4], in assay [5], in assay [6] and in assay [7] was “inactive” in each case. The compound was classed as inactive in [3].
In the case of `C[C@H]1C[C@@H]2[C@H]([C@@H](O)C[C@@]3(C)[C@H]2CC[C@]3(O)C(=O)CO)[C@@]2(C)C=CC(=O)C=C12`, the Potency entry in assay [1], in assay [2], in assay [8], in assay [9], in [4] and in [5] was “inactive” each time. Also, the Potency result in assay [6] and in assay [7] was “inactive” throughout.
Consider `C=CCNC(N)=S`, for which the Potency entry in assay [1], in assay [8], in assay [9], in assay [4], in assay [5] and in [6] was “inactive” each time. Also, in assay [7], the Potency result is “inactive”. Moreover, the Potency in assay [2] was 38 µM (active) and inactive.
For `CC(c1cc2ccccc2s1)N(O)C(N)=O` (stereo not drawn), the Potency entry in assay [1], in assay [2], in [4], in assay [5], in assay [6] and in assay [7] was “inactive” in each case. Also, the compound was called inactive in assay [3].
On to `O=c1[nH]nnc2ccccc12`, for which the Potency result in assay [1], in [2], in assay [4], in assay [5], in [6] and in assay [7] was “inactive” in each case. For the same compound, the result in assay [3] was inactive.
As for `CC1=CC(=O)NS(=O)(=O)O1`, the Potency result in assay [1], in [2], in assay [4], in [6] and in assay [7] was “inactive” in each case. Further, the result in [3] was inactive.
For `O=C(O)[C@H](O)[C@@H](O)[C@H](O)[C@H](O)CO`, the Potency entry in assay [1], in [2], in assay [8], in assay [9], in assay [4] and in assay [5] was “inactive” throughout. The Potency result in [6] and in assay [7] was “inactive” throughout.
Take `CCC(O)OCCCOC` (stereo not drawn): the Potency result in assay [1], in assay [2], in [4], in assay [5], in assay [6] and in assay [7] was “inactive” each time. In addition, the result in [3] was inactive.
Turning to `CN(C)CCCN`, the Potency entry in assay [1], in assay [2], in assay [4], in [5], in assay [6] and in assay [7] was “inactive” throughout. The compound was called inactive in assay [3].
Turning to `CC1=C(C)S(=O)(=O)CCS1(=O)=O`, the Potency entry in assay [1], in [2], in assay [4], in assay [5], in assay [6] and in assay [7] was “inactive” each time. For the same compound, the compound was called inactive in assay [3].
As for `CC(=O)CC(=O)Nc1ccccc1`, the Potency entry in assay [1], in assay [2], in assay [8], in assay [9], in assay [4] and in assay [5] was “inactive” in each case. In addition, the Potency entry in assay [6] and in assay [7] was “inactive” throughout.
In the case of `CN(C)CCC(c1ccccc1)c1ccccn1` (stereo not drawn), the Potency result in [1], in assay [2], in assay [8], in assay [9], in assay [4] and in assay [5] was “inactive” throughout. Besides, the Potency entry in assay [6] and in assay [7] was “inactive” throughout. In [10], the result was inactive.
As for `Oc1cccc2ccccc12`, the Potency entry in assay [1], in assay [2], in assay [4], in [6] and in [7] was “inactive” each time. In assay [3], the compound was classed as inactive.
Regarding `c1ccc(OCCOc2ccccc2)cc1`, the Potency result in assay [1], in assay [2], in assay [4], in [6] and in [7] was “inactive” each time. Besides, the call in assay [3] was inactive. The Potency in assay [5] was 28.2 µM (active) and 35.6 µM (active).
With `CC(C)c1ccc(S(=O)(=O)O)cc1`, the Potency entry in [1], in [2], in assay [4], in assay [5], in assay [6] and in [7] was “inactive” each time. For the same compound, in assay [3], the result was inactive.
For the compound `CC1CCC(C(C)C)C(O)C1` (stereo not drawn), the Potency entry in [1], in [2], in assay [8], in assay [9], in assay [4] and in [5] was “inactive” each time. The Potency entry in [6] and in assay [7] was “inactive” each time.
For the compound `O=C(O)c1cc(C(=O)O)cc(S(=O)(=O)O)c1`, the Potency entry in assay [1], in assay [2], in assay [8], in assay [9], in assay [4] and in assay [5] was “inactive” in each case. Moreover, the Potency entry in [6] and in [7] was “inactive” in each case.
Take `Cc1cccnc1`: the Potency result in [1], in assay [2], in assay [4], in assay [5], in [6] and in assay [7] was “inactive” in each case. Besides, the result in assay [3] was inactive.
Turning to `CCCCN(CCCC)CCCC`, the Potency result in assay [1], in assay [2], in [4], in assay [5], in [6] and in assay [7] was “inactive” in each case. In addition, in [3], the compound was called inactive.
As to `CCc1ccc(CCOc2ccc(CC3SC(=O)NC3=O)cc2)nc1` (stereo not drawn), the Potency result in [2], in assay [4], in [6] and in assay [7] was “inactive” each time. For the same compound, in assay [5], the Potency is 31.7 µM (active) and 24.5 µM (active).
In the case of `CC[C@H](C)C(=O)O[C@H]1C[C@@H](C)C=C2C=C[C@H](C)[C@H](CC[C@@H]3C[C@@H](O)CC(=O)O3)[C@H]21`, the Potency was 8.83 µM (active) in [2]; 69.6 µM (active) and inactive in assay [4]. For the same compound, in [3], the compound was classed as inactive. The Potency entry in assay [5], in [6] and in assay [7] was “inactive” throughout.
Take `CCCCCC1=CCCC1=O`: the Potency result in [1], in assay [2], in [8], in [9], in [4] and in assay [5] was “inactive” each time. For the same compound, the Potency entry in assay [6] and in [7] was “inactive” in each case.
`COc1ccc2cc([C@H](C)C(=O)O)ccc2c1`: the Potency result in [1], in assay [2], in assay [4], in [6] and in assay [7] was “inactive” in each case. Moreover, in [10], the result was inactive.
With `CSCCC=O`, the Potency entry in assay [2], in assay [8], in [9], in [4], in assay [5] and in assay [6] was “inactive” throughout. For the same compound, the Potency entry in [7] is “inactive”. In assay [3], the outcome was inactive.
Turning to `C#C[C@]1(O)CC[C@H]2[C@@H]3CCC4=CC(=O)CC[C@@H]4[C@H]3CC[C@@]21C`, the Potency result in assay [2], in [9], in assay [4], in [5], in assay [6] and in assay [7] was “inactive” in each case. Further, the call in [3] was inactive. Also, the Potency in assay [8] is 27.3 µM (active) and 11.9 µM (active).
Consider `CCCSc1ccc2nc(NC(=O)OC)[nH]c2c1`, for which the Potency entry in [2], in assay [8], in [4], in assay [6] and in [7] was “inactive” in each case. For the same compound, in [3], the compound was called inactive. Further, the Potency was 6.11 µM (active) and 21.1 µM (active) in [9]; 3.99 µM (active) and 4.36 µM (active) in assay [5].

For the origin of these results see PubChem BioAssay (Tox21).
